Data published in PMC7819943, “Rice protein-binding microarrays: a tool to detect cis-acting elements near promoter regions in rice”.
Over roughly 35,000 sequences, “fluorescence intensity (a.u.)” has its median near 10,000; the highest 2% begin near 52,000. What follows is part of a selection rich in the highest values, with near analogues and random picks from the rest.

The sequences below were run against T1, OsWOX13 (Oryza sativa, UniProt Q5QMM3 1-267) (assay: protein-binding microarray (RPBM); PBS, 2% BSA, 51.3 ng/ul salmon testes DNA, 50 uM zinc acetate, 200 nM TF, 25 C, 1 h; high values mean tight binding). Settings: protein: recombinant; tags: N-terminal polyhistidine and DsRed monomer fusion (pET32a); label: CyDye5-dUTP incorporated in the synthesized complementary strand; 3' TTTTT single-stranded linker to array surface; dsDNA, one strand shown.
T1 sequence: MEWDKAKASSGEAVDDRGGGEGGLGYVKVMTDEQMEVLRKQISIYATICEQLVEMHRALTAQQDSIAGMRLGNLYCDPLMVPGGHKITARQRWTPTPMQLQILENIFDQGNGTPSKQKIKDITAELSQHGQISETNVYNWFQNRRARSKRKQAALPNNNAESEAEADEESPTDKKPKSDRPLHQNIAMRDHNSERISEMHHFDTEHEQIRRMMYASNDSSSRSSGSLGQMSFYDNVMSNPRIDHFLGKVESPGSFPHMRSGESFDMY
Procedure, shortened: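 Binding signal here means per-feature fluorescence intensity in arbitrary units. The values were read on an Axon 4000B scanner after a custom Agilent array, double-stranded by primer extension with Cy5-dUTP, was incubated with 200 nM protein at 25 °C for 1 h in PBS with 2% BSA, salmon testes DNA and 50 µM zinc acetate, then washed. The proteins were transcription factors with an N-terminal polyhistidine tag and DsRed, expressed in E. coli BL21-CodonPlus and purified on Ni–NTA.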

Question: With “ACCCAGGCTTTGATTGCGATGATAAACCGAGCTCGCAGCACGGAGTCACCTAGTGCAG” as the sequence, how does the binding signal read?
Answer: 13800 fluorescence intensity (a.u.)

Question: With “ACTTGACAGGAATTGCAGAAAGGCCCCTCGCCAAAACTCACGGAGTCACCTAGTGCAG” as the sequence, how does the binding signal read?
Answer: 30900 fluorescence intensity (a.u.)

Question: How did the binding signal turn out when “CATTGATGACACAAAATAGTAGCAACTAAACAAACCAGAACGGAGTCACCTAGTGCAG” was run?
Answer: 6690 fluorescence intensity (a.u.)

Question: With “AAATTTTAAATTTTAGTAAAATTTGTTCGGTCTTTCTCTCCGGAGTCACCTAGTGCAG” as the sequence, how does the binding signal read?
Answer: 5920 fluorescence intensity (a.u.)

Question: For “GAAGTTTAATTATCATAAGATTGTGATGGTTATGTATGGTCGGAGTCACCTAGTGCAG”, which binding signal is on record?
Answer: 31700 fluorescence intensity (a.u.)

Question: How did the binding signal turn out when “TGTATGTGTGTACTCGTAATTAGTGAGAATTTAAATTCATCGGAGTCACCTAGTGCAG” was run?
Answer: 3820 fluorescence intensity (a.u.)

Question: “GTAGCAATCAAATATGGGCCGGTCAATTGTTCGCGGTAGACGGAGTCACCTAGTGCAG” was tested. Which binding signal did it give?
Answer: 4130 fluorescence intensity (a.u.)

Question: “CATGGACAACAATCATTGCCTGTTACGCGCAAAGTTCTCGCGGAGTCACCTAGTGCAG” was tested. Which binding signal did it give?
Answer: 8490 fluorescence intensity (a.u.)

Question: With “AGTATAATGACTGTTAGATCTCCATAAAACTGGCCACAAACGGAGTCACCTAGTGCAG” as the sequence, how does the binding signal read?
Answer: 3510 fluorescence intensity (a.u.)

Question: Which binding signal does the source give for “GCGATTAAATGTACAGTAAATAGGGATGAACAATATACGACGGAGTCACCTAGTGCAG” here?
Answer: 3570 fluorescence intensity (a.u.)

Question: Which binding signal does the source give for “CATGGTGAATTGGTGATTTTATAATGATGCTAAGCTTTGACGGAGTCACCTAGTGCAG” here?
Answer: 4860 fluorescence intensity (a.u.)

Question: With “ATCCTTATTAATTTAATTTAACAAAGTCAACTTGATTTCCCGGAGTCACCTAGTGCAG” as the sequence, how does the binding signal read?
Answer: 23100 fluorescence intensity (a.u.)

Question: With “TTAATTGATTAATTTCCTTAACCAAATCTTGGCGACTTGACGGAGTCACCTAGTGCAG” as the sequence, how does the binding signal read?
Answer: 61200 fluorescence intensity (a.u.)

Question: How did the binding signal turn out when “GAATAATTATTACACAATGCTAATTAATTTCACAATATTGCGGAGTCACCTAGTGCAG” was run?
Answer: 38800 fluorescence intensity (a.u.)

Question: Which binding signal does the source give for “AGCAATGCAACGATTATTAATTTAATTTGCACATGTATTGCGGAGTCACCTAGTGCAG” here?
Answer: 5900 fluorescence intensity (a.u.)

Question: For “TCTTAATAATTATTTCTTAATTAATTCTGTGCTAATTGTGCGGAGTCACCTAGTGCAG”, which binding signal is on record?
Answer: 54300 fluorescence intensity (a.u.)

Question: Which binding signal does the source give for “ATAATATTTAATATTTAATTAATTATGTGCTAATAAATCGCGGAGTCACCTAGTGCAG” here?
Answer: 14300 fluorescence intensity (a.u.)

Question: “CTATCTCATTGCTTAATTGGTCATATAATTGGGCTGAGTGCGGAGTCACCTAGTGCAG” was tested. Which binding signal did it give?
Answer: 16900 fluorescence intensity (a.u.)

Question: For “TGCATTGATTTGGTATAATTGACCATGCTTTGCGATGCAACGGAGTCACCTAGTGCAG”, which binding signal is on record?
Answer: 57700 fluorescence intensity (a.u.)

Question: “CCTTAATTGTGGGGCTGACTGCTATTTTCTATATCATGTGCGGAGTCACCTAGTGCAG” was tested. Which binding signal did it give?
Answer: 56000 fluorescence intensity (a.u.)

Question: Which binding signal does the source give for “AATCTTGGCAAATTTCCTTAATTTGAACCTACGTGTTAAACGGAGTCACCTAGTGCAG” here?
Answer: 5550 fluorescence intensity (a.u.)

Question: Which binding signal does the source give for “TAATATTTAATTTCTATCAACATCTGACTACTTAATATTGCGGAGTCACCTAGTGCAG” here?
Answer: 7790 fluorescence intensity (a.u.)

Question: With “AGCGATTAGTAAGTGGATTGGATCTAACTAAGCTTGCTACCGGAGTCACCTAGTGCAG” as the sequence, how does the binding signal read?
Answer: 9310 fluorescence intensity (a.u.)

Question: For “CCTGCACAATCACTGGCTGATGCATCTGCAATGTCACCAACGGAGTCACCTAGTGCAG”, which binding signal is on record?
Answer: 4350 fluorescence intensity (a.u.)

Question: For “TGGATTTGTATGTCTTAATTGAAGTTAGGCTATAAATTTGCGGAGTCACCTAGTGCAG”, which binding signal is on record?
Answer: 10300 fluorescence intensity (a.u.)

Question: With “ATATTTAATTTGATACTACCTATAAACCGCACAAGCTGCACGGAGTCACCTAGTGCAG” as the sequence, how does the binding signal read?
Answer: 16800 fluorescence intensity (a.u.)

Question: Which binding signal does the source give for “GTGATGAGTGATGACCCGGAGAATGAGAGAGGCGACTGTGCGGAGTCACCTAGTGCAG” here?
Answer: 3800 fluorescence intensity (a.u.)

Question: How did the binding signal turn out when “GGATTAAATTATCAAATAGATTTGGCTGCCATGATGGCACCGGAGTCACCTAGTGCAG” was run?
Answer: 42600 fluorescence intensity (a.u.)

Question: How did the binding signal turn out when “ATATGATCGTATAATTAAATGAGATCATGATTAAGTGGAGCGGAGTCACCTAGTGCAG” was run?
Answer: 16400 fluorescence intensity (a.u.)

Question: How did the binding signal turn out when “TAAATTAATTAATTAGGTATAAATGTAATTAAGCACATCGCGGAGTCACCTAGTGCAG” was run?
Answer: 55000 fluorescence intensity (a.u.)

Question: For “ATGATAGATTAAATCAAATTATCATGTTATGGGTATAGCCCGGAGTCACCTAGTGCAG”, which binding signal is on record?
Answer: 53200 fluorescence intensity (a.u.)

Question: Which binding signal does the source give for “TAATGTGTGTGTATAATTAATTAAGCAGTGAAGTGAATCGCGGAGTCACCTAGTGCAG” here?
Answer: 5650 fluorescence intensity (a.u.)

Question: For “TAATCATGTTAAATTGATGTTATTAGATTTATCATTAAACCGGAGTCACCTAGTGCAG”, which binding signal is on record?
Answer: 14900 fluorescence intensity (a.u.)

Question: For “CTCCTAATTTAGTCACTTATGGAGCTCTGATAGCTGGATGCGGAGTCACCTAGTGCAG”, which binding signal is on record?
Answer: 14200 fluorescence intensity (a.u.)

Question: How did the binding signal turn out when “CATAATTAAAATACTTAAAATATGTGCTCGTAATTATTTACGGAGTCACCTAGTGCAG” was run?
Answer: 6000 fluorescence intensity (a.u.)

Question: Which binding signal does the source give for “GAGTGGTAAATAATTAATTATTACATATTTGTATAAATCGCGGAGTCACCTAGTGCAG” here?
Answer: 22800 fluorescence intensity (a.u.)

Question: Which binding signal does the source give for “CATTTGCTGGATGTGCTCCTTACTTAATATTTATGCATGGCGGAGTCACCTAGTGCAG” here?
Answer: 52600 fluorescence intensity (a.u.)

Question: “AGTTATAATGGAATTAATTATAATTATAGTATAGTTAGATCGGAGTCACCTAGTGCAG” was tested. Which binding signal did it give?
Answer: 28600 fluorescence intensity (a.u.)

Question: “GTTAATTAGATCATGATAAAGATTAATGTATAGATCGAGGCGGAGTCACCTAGTGCAG” was tested. Which binding signal did it give?
Answer: 62000 fluorescence intensity (a.u.)

Question: How did the binding signal turn out when “GGGGATGGAAGGGTGATTGAGAGTAAGAATTGGAGGTGATCGGAGTCACCTAGTGCAG” was run?
Answer: 30000 fluorescence intensity (a.u.)

Question: Which binding signal does the source give for “TAGAATTGATGATACTAGCTATAACTTCCGAGTGAGCACACGGAGTCACCTAGTGCAG” here?
Answer: 16900 fluorescence intensity (a.u.)

Question: How did the binding signal turn out when “CCATCTGCTGATAGATTTTCTATTGCCAAATCTTACACCTCGGAGTCACCTAGTGCAG” was run?
Answer: 5710 fluorescence intensity (a.u.)

Question: Which binding signal does the source give for “CTTCAATAATTAATTTATATTGTACTAATATGTTTGTAAACGGAGTCACCTAGTGCAG” here?
Answer: 17900 fluorescence intensity (a.u.)

Question: Which binding signal does the source give for “AATTACTGTCATGATTTGAATTTGCAATCATTTCCTGTACCGGAGTCACCTAGTGCAG” here?
Answer: 18800 fluorescence intensity (a.u.)

Question: “TCCTTGCTAACAAATCAACCAATTTGTCCATTCCCTATGTCGGAGTCACCTAGTGCAG” was tested. Which binding signal did it give?
Answer: 3440 fluorescence intensity (a.u.)

Question: For “AGAAATTGATTCGTCGAGGATATTGATCTATTAGTAAATGCGGAGTCACCTAGTGCAG”, which binding signal is on record?
Answer: 36700 fluorescence intensity (a.u.)

Question: Which binding signal does the source give for “AGTTTCATTAAATTTAATATTAAACATATTTTGATAATATCGGAGTCACCTAGTGCAG” here?
Answer: 5680 fluorescence intensity (a.u.)

Question: For “AAATAAATTTGAACTAAAATGAAAATTTGAAGGTATAGCACGGAGTCACCTAGTGCAG”, which binding signal is on record?
Answer: 12600 fluorescence intensity (a.u.)

Question: With “AAGCTTCCTTTGATTGATCCGACTCCACCAAGAACACGATCGGAGTCACCTAGTGCAG” as the sequence, how does the binding signal read?
Answer: 22000 fluorescence intensity (a.u.)

Question: With “TGTAACTCTCGTATGTAATTGAGTAAAACATGTTGGTGCTCGGAGTCACCTAGTGCAG” as the sequence, how does the binding signal read?
Answer: 4540 fluorescence intensity (a.u.)

Question: With “CAACGGTTAGATTAGATTGGTACTTCATGGTACATCGTGGCGGAGTCACCTAGTGCAG” as the sequence, how does the binding signal read?
Answer: 43200 fluorescence intensity (a.u.)

Question: How did the binding signal turn out when “TTTTAGATTGGGTTATTTATAAGGCTAAGTTTTAATTTAACGGAGTCACCTAGTGCAG” was run?
Answer: 4150 fluorescence intensity (a.u.)

Question: For “TTGACTATTAAATTGGCTATAGATAAATTGGAGCTAGTAGCGGAGTCACCTAGTGCAG”, which binding signal is on record?
Answer: 23600 fluorescence intensity (a.u.)

Question: For “TATATAATTTATTTAATTGGATTTACCAGTTTAAGGGGTTCGGAGTCACCTAGTGCAG”, which binding signal is on record?
Answer: 54300 fluorescence intensity (a.u.)

Question: For “ATGAATAAGCTATTAGATTGACTATAGATAAATTGGAGCTCGGAGTCACCTAGTGCAG”, which binding signal is on record?
Answer: 18200 fluorescence intensity (a.u.)

Question: For “GTTAGATTAGATTGGTACCTCATGTTACCTCGTACCTCATCGGAGTCACCTAGTGCAG”, which binding signal is on record?
Answer: 55700 fluorescence intensity (a.u.)

Question: “TTATTAGATTGACTATAGATAAATTAGATAAATTGGAGTTCGGAGTCACCTAGTGCAG” was tested. Which binding signal did it give?
Answer: 53600 fluorescence intensity (a.u.)

Question: With “CGGTTAGATTACATTGGTACCTCATGATATCTCGTACCTCCGGAGTCACCTAGTGCAG” as the sequence, how does the binding signal read?
Answer: 4680 fluorescence intensity (a.u.)

Question: For “TTGTATGAATGAGCTATTAGATTGGCTATAGATGAATTGGCGGAGTCACCTAGTGCAG”, which binding signal is on record?
Answer: 8950 fluorescence intensity (a.u.)

Question: Which binding signal does the source give for “TTGTATAAATGAGCTATCAGATTGGCTATAGATAAATTGGCGGAGTCACCTAGTGCAG” here?
Answer: 12000 fluorescence intensity (a.u.)

Question: For “TTATTTAATTTAGAAAATTGGAGTTACCAGTTGTTCAGTTCGGAGTCACCTAGTGCAG”, which binding signal is on record?
Answer: 19500 fluorescence intensity (a.u.)

Question: “TTGTATAAATTGGCTATTAGATTGGCTATAGATTAATTGGCGGAGTCACCTAGTGCAG” was tested. Which binding signal did it give?
Answer: 58900 fluorescence intensity (a.u.)
